Sampled rows, rich in hits. Any-hit rate of the full collection: about 11%.
USP30 block: human USP30 deubiquitinase inhibition | hit rate 5.3% among 47,000 | purified USP30, Ub-rhodamine cleavage fluorescence | inhibition, % at 25 µM
Target sequence (Q70CQ3 whole entry, looked up): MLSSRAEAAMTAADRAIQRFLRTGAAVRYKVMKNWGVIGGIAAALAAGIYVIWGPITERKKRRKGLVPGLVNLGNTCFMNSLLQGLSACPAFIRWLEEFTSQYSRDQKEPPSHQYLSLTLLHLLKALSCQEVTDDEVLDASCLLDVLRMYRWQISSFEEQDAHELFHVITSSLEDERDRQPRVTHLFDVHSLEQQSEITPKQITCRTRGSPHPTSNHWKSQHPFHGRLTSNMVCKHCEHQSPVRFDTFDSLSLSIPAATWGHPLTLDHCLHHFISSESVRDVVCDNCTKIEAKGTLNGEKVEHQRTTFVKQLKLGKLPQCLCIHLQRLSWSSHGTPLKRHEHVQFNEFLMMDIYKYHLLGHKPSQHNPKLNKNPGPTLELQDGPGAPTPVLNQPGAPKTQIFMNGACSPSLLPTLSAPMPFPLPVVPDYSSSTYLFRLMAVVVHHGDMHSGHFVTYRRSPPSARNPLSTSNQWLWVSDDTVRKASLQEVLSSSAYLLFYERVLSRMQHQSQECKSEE
USP28 inh: human USP28 deubiquitinase inhibition. hit rate 3% among 47,000. Q96RU2. AID 1645857. purified USP28, Ub-rhodamine cleavage fluorescence, 30 min. inhibition, % at 25 µM
USP17 inh: blocks human USP17 ubiquitin-rhodamine cleavage | A8MUK1 | purified USP17, Ub-rhodamine cleavage fluorescence, 3 h | inhibition, % at 50 µM | hit rate 6.5% among 47,000 | AID 1645855
Of the large screens only hits and unclear results are named; the others gave an inactive call. No stated cut-off is given here; in the data, active means inhibition above about 30%; inactive means the rest.

O=C(Nc1ccc(-c2cn3ccccc3n2)cc1)C1C=C2C=C(Br)C=CC2OC1=O (configuration not stated)	USP30 block 49, USP28 inh 52
COc1ccc(Cc2nc(-c3ccc(=O)[nH]c3)no2)cc1OC	USP28 inh 33
O=C(NC(Cc1ccccc1)c1nc2ccccc2[nH]1)c1nc(Cl)ccc1Cl (configuration not stated)	none
COc1ccccc1CNC(=O)c1cnc(Nc2ccccc2OC)c2ccccc12	none
O=S1(=O)CCC(CNS(=O)(=O)c2ccc3ccccc3c2)C1 (configuration not stated)	none
Cc1cc(-c2cnc(C)nc2C2CCCN(C(=O)C3CC3)C2)on1 (configuration not stated)	none
COCCn1c(C(=O)Nc2ccccc2Cl)cc2c(=O)n(C)c(=O)n(C)c21	USP17 inh 36.2
CCCn1nnnc1CN1CCc2cc(OC)c(OC)cc2C1c1ccccc1 (configuration not stated)	USP30 block 32.6
Cc1nnsc1Sc1ccccc1Cl	none
CCOc1cccc2nnc(NC(=O)Nc3cccc(F)c3)n12	none
COc1ccc(/C=C/C(=O)N(Cc2cccc(Cl)c2)C2CCS(=O)(=O)C2)cc1 (configuration not stated)	none
Cc1cc(C)n(-c2ccc(C(=O)NCc3ccc(F)cc3F)cn2)n1	none
Cn1c(=O)n(CCc2ccccc2)c(=O)c2c1nc1n2CCN1Cc1ccccc1	none
Cc1noc2nc(C)n(Cc3cccc(Cl)c3)c(=O)c12	none
COc1cc2c(cc1OC)C(c1cc(Br)ccc1F)CC(=O)N2 (configuration not stated)	none
COc1ccc(CN2C[C@@]34CN(C(=O)c5ccncc5)C[C@@H](C[C@@H]3S2(=O)=O)O4)cc1	none
Cc1ccc(C)c(N2CCN(C(=O)c3coc(NC(=O)c4ccco4)n3)CC2)c1	none
CC(=O)c1ccc(N2CCN(C(=O)c3sc(N4CCCC4=O)nc3C(C)C)CC2)cc1	none
Cc1nc2cc(-c3nccn3C)nn2c(NCCCn2ccnc2)c1C	none
Cc1cnc(C(=O)N2CCCC(c3cncc(Oc4ccccc4)n3)C2)cn1 (configuration not stated)	none
Cc1ccc(NC(=O)c2nn(C)c3ccccc3c2=O)cc1	none
O=C(Cn1c(SCCOc2ccccc2)nc2ccccc21)N1CCCCC1	none
CCn1c2ccccc2c2cc(NC(=O)Cc3ccccc3Cl)ccc21	none
Cn1ncc2c1C(COCC1CC1)N(C(=O)c1ccnnc1)CC2 (configuration not stated)	none
CCCCCCNc1ncnc2c1sc1nc(N3CCCC3)c3c(c12)CC(C)(C)OC3	none
CC(=O)N1[C@@H](CNC(=O)c2ccccn2)C[C@@]2(C)[C@@H](O)CCCC[C@@H]12	none
Cc1cc(C)c2cc(CN(CCCN3CCOCC3)C(=O)NC3CCCCC3)c(=O)[nH]c2c1	none
Cc1ccccc1NC(=O)C(C)n1c(=O)cc(-c2ccccc2)c2c(C)nn(C)c21 (configuration not stated)	USP17 inh 74
Cc1nc(-c2cncc(-c3ccc(F)cc3)c2)cc(N2CCC3(CC2)OCCO3)n1	none
O=C1CN(C(=O)COc2cccc3ccccc23)c2ccccc2N1	USP17 inh 41.1
Cc1ccc(NC(=O)c2cc(C(C)C)n(C3CCS(=O)(=O)C3)n2)cc1C (configuration not stated)	none
COc1cccc(-c2noc(NCCc3ccc(SC)cc3)n2)c1	USP28 inh 32
CN1CCc2c(sc3nc(SCC(=O)Nc4nccs4)nc(N)c23)C1	USP17 inh 38.5 (no result: USP30 block, USP28 inh)
COc1cc(C#N)ccc1OCC(=O)Nc1ccccc1Oc1ccccc1	none
Cc1cc(O)c(C(c2ccc(F)cc2)c2c(O)cc(C)[nH]c2=O)c(=O)[nH]1	none
Cc1cc2c(cc1S(=O)(=O)Nc1ccc(F)cc1)OCC(=O)N2	none
COc1ccc(C(=O)Nc2cc(-c3ccc(OC)cc3)nn2C2CCS(=O)(=O)C2)cc1 (configuration not stated)	none
O=S(=O)(O)c1cc2cc3ccccc3cc2[nH]1	USP17 inh 61.3
CC1(C(=O)NCc2ccccc2)Cn2c(cc3ccccc32)C(=O)N1Cc1ccccc1 (configuration not stated)	USP17 inh 50
CCCCN(C(=O)c1noc2c1CCCC2)C1CCN(C(C)=O)CC1	none
CCOc1ccccc1NC(=O)C(OC(=O)c1cc2ccccc2cc1O)c1ccccc1 (configuration not stated)	none
CCCNC(=O)c1cc(-c2ccc(C)cc2)n(C2CCS(=O)(=O)C2)n1 (configuration not stated)	none
O=C(c1noc2ccc(S(=O)(=O)NC3CCCCC3)cc12)N1CCOCC1	none
Cc1ccc(NC(=O)c2ccc3nn(CC(=O)Nc4ccc(C)cc4C)c(=O)n3c2)cc1	none
CC1(C(=O)NCc2ccccc2)Cn2c(cc3ccccc32)C(=O)N1Cc1cccnc1 (configuration not stated)	none
CNc1nc2c(c(=O)n1Cc1ccccc1)CN(C(=O)c1ccc(CN)cc1)CC2	USP17 inh 59
COc1ccc(CCNC(=O)Cn2c(=O)c3sccc3n(Cc3ccccc3C#N)c2=O)cc1OC	none
COc1ccc(CNc2ncc(C(=O)NCc3ccccc3)c(C)n2)cc1	none
COc1ccccc1OC(C)C(=O)Nc1nc(-c2ccccc2)ns1 (configuration not stated)	none
O=C(NC(Cc1c[nH]c2ccccc12)c1nc2ccccc2[nH]1)c1ccccc1 (configuration not stated)	USP17 inh 34
O=C(CCC1CCCC1)N1CCN(C(=O)c2cc(-c3ccncc3)n[nH]2)CC1	none
COc1ccc(-c2nnc(N3CCC(C(=O)NC4CCCC4)CC3)o2)cc1	USP30 block 80, USP17 inh 75
COc1ccc(CCn2cnc3c4ccccc4n(C)c3c2=O)cc1OC	USP28 inh 67
O=C(NCCc1nc(-c2ccncc2)n[nH]1)c1cccc2cccnc12	none (no result: USP30 block, USP28 inh)
FC(F)(F)Oc1ccc(CN2CCC(c3nc(-c4ccnnc4)no3)CC2)cc1	none
COc1cccc(N2CC(C)Cn3c2nc2c3c(=O)n(CC(=O)OCc3ccccc3)c(=O)n2C)c1 (configuration not stated)	USP30 block 39
COc1ccc(-c2noc(CCC3CCCC3)n2)cc1OC	none
O=C1NC(c2ccccc2)=N[C@@]12CC[C@@H]1CN(Cc3cccc(Cl)c3)C[C@@H]12	none
Cc1nc(C2CCCCN2)nc2c1CCCN2Cc1ccccn1 (configuration not stated)	none
COc1ccc(C(=O)Nc2ccc(C(=O)OCc3cc(=O)n4ccsc4n3)cc2)cc1	USP17 inh 38.1 (no result: USP30 block, USP28 inh)
COc1ccccc1C1(O)CCCN(C(=O)c2ccc3nc(C)[nH]c3c2)C1 (configuration not stated)	none
Cc1ccccc1OCCSc1nc2ccccc2n1CC(=O)NC1CC1	USP30 block 50.3, USP17 inh 31.2
OCCNc1nc(-c2ccccc2)nc2c1oc1ccccc12	USP30 block 70.9, USP17 inh 60.3
O=C(/C=C/c1ccc2c(c1)OCO2)NCc1ccc2c(c1)OCO2	USP30 block 32
CC1CCCN(S(=O)(=O)c2ccc(-n3cnc(C(=O)NC4CC4)c3)nc2)C1 (configuration not stated)	USP30 block 32, USP17 inh 45
Cc1nc(C2(NC(=O)c3ccoc3C)CCCC2)no1	none
COc1ccc(NC(=O)Nc2ccc3nc4n(c(=O)c3c2)CCCC4)cc1OC	USP28 inh 31.4

Screening results as filed in PubChem BioAssay.
